Bioassay records (PubChem)
Hits are enriched below; roughly 3.1% of the tested compounds scored in any of these assays.
AF4-AF9 inh – inhibitors of human MLL-AF4/AF9 interaction | P42568 | AlphaScreen, biotin-AF4 peptide binding to FLAG-AF9 | inhibition, % at 10 µM | 350,000 compounds, 0.47% hits | AID 651704;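 active = every replicate reaching a set inhibition limit, whatever the replicate mean, cut at about 25% in these data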;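 also: 0% = plate neutral control median and 100% = total signal loss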
RAD54 inh – RAD54 (human) branch migration inhibition; AID 602329; RAD54 Holliday junction branch migration, FAM/BHQ fluorescence; inhibition, % at 10.4 µM; Q92698; 360,000 compounds, 0.14% hits;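 active = mean normalized replicate activity at least 40 and at least half of replicates scoring 40 or more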;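 also: 0% = median of neutral control wells and 100% = median of positive control wells; inhibitors cause a drop in the FAM fluorescence signal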
dFosB activator – enhances mouse delta FosB homodimer DNA binding | purified delta FosB, TAMRA-CDK5 oligo fluorescence polarization; percent of positive-control signal above neutral wells | activation, % at 25 µM | 340,000 compounds, 0.99% hits | AID 493131;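 active = mean activation above about 17%, with every replicate also reaching it, limit read from the data, passing the limit was not always enough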
Target sequence (P13346 whole entry, looked up): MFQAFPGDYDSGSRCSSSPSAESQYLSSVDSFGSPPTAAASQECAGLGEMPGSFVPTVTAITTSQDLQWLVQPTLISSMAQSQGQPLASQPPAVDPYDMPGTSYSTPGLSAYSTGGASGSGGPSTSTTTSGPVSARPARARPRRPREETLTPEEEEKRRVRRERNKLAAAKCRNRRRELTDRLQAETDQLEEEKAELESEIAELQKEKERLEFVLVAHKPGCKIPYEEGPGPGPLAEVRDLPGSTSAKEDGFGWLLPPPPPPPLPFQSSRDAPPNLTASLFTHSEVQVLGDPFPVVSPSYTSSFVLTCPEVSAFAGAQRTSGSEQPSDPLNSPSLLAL
INS-1E GSIS act – primary screen for activators of insulin secretion dependent on glucose, INS-1E cells, GLuc reporter luminescence; INS-1E GLuc reporter insulin secretion, 2-3 h; activation, % at 16.6 µM; 370,000 compounds, 0.61% hits; AID 743287;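 active = lowest replicate activation of at least 40%, so every replicate reaches that level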;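 also: 0% = median of neutral control wells and 100% = median of IBMX positive control wells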
RAD52 inh – inhibitors of human RAD52 DNA annealing; recombinant RAD52 DNA annealing, FRET fluorescence; 360,000 compounds, 0.46% hits; AID 651710; P43351; inhibition, % at 18.7 µM;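 active = every replicate showing at least 50% inhibition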
DENV2 CPE – inhibitors of DENV2 cytopathic effect | DENV2-infected cells, cytopathic effect rescue, plate reader | CPE inhibition, % at 9.99 µM | 350,000 compounds, 1.7% hits | AID 651640; in the data active = CPE inhibition above about 20%, passing the limit was not always enough; tested in BHK-21 cells;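 also: 0% = median of neutral control wells and 100% = median of positive control wells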
An asterisk follows results filed as active.

Screening COc1ccc(NC(=O)N2CCCCN3[C@@H](CO)[C@@H](c4ccc(C5=CCCC5)cc4)[C@@H]3C2)cc1 returned AF4-AF9 inh 13.1, RAD54 inh -13.2, RAD52 inh 53.8* and DENV2 CPE -0.6.
`O=C(N[C@H]1CC[C@H](CCNC(=O)C2CC2)O[C@@H]1CO)c1ccncc1` gave AF4-AF9 inh -2.3, RAD54 inh -0.5, INS-1E GSIS act 15.2, RAD52 inh -12.3 and DENV2 CPE inconclusive.
`CN(C)CCCNc1oc(-c2ccc(Cl)cc2)nc1S(=O)(=O)c1ccccc1` gave AF4-AF9 inh 14.8, RAD54 inh -11.2, dFosB activator -6.2, INS-1E GSIS act -7.5, RAD52 inh 25.6 and DENV2 CPE 38.5*.
For COc1ccc(-c2nc3ccc(C)cn3c2Cc2cccc(F)c2)cc1OC the results were AF4-AF9 inh 4.1, RAD54 inh -4.2, INS-1E GSIS act -22.4, RAD52 inh -51.6 and DENV2 CPE 33.0*.
`CC=Cc1ccc2n(c1=O)C[C@@H]1[C@@H](CO)[C@H](C(=O)NCc3ccccc3)N(CC)[C@H]21` (mixture of isomers) gave AF4-AF9 inh -0.1, INS-1E GSIS act 5.7, RAD52 inh -17.3 and DENV2 CPE 37.6*.
For COc1ccc(-c2ccc(=O)n(CC(=O)NC3CCc4ccccc43)n2)cc1OC (stereo unspecified) the results were AF4-AF9 inh -0.4, dFosB activator 1.7, INS-1E GSIS act 47.2*, RAD52 inh 0.3 and DENV2 CPE 7.6.
Screening COCCCNC(=O)c1cc2c(-c3cccc(OC)c3)nn(C)c2s1 returned AF4-AF9 inh -2.6, RAD54 inh 12.4, dFosB activator -57.0, RAD52 inh 17.2 and DENV2 CPE -7.3.
`C[C@@H]1CCCCO[C@H](CN(C)C(=O)Cc2ccccc2)[C@H](C)CN([C@H](C)CO)C(=O)c2cc(NS(=O)(=O)c3ccc(F)cc3)ccc2O1` gave RAD54 inh 7.8, INS-1E GSIS act -26.4 and DENV2 CPE 27.6*.
C[C@H]1CCCCO[C@H](CN(C)C(=O)Nc2ccc(C(F)(F)F)cc2)[C@@H](C)CN([C@@H](C)CO)C(=O)c2cc(NC(=O)Nc3cccc4ccccc34)ccc2O1 was read as AF4-AF9 inh -2.0, RAD54 inh -8.9, INS-1E GSIS act 6.7, RAD52 inh -25.3 and DENV2 CPE 1.4.
For CO[C@H]1CN(C)C(=O)c2cc(NS(C)(=O)=O)ccc2OC[C@H](C)N(C(=O)c2ccc3c(c2)OCO3)C[C@@H]1C the results were AF4-AF9 inh -0.2, RAD54 inh 2.6, INS-1E GSIS act -0.3, RAD52 inh -9.7 and DENV2 CPE 41.7*.
O=C(C[C@H]1C[C@@H]2c3cc(NC(=O)Nc4ccccc4F)ccc3O[C@@H]2[C@@H](CO)O1)NCC1CC1 was read as AF4-AF9 inh 3.7, RAD54 inh 1.6, INS-1E GSIS act 16.1, RAD52 inh -1.2 and DENV2 CPE 8.5.
`CNC(=O)C[C@H]1CC[C@H]2[C@H](COc3ccc(NC(=O)c4ccc(F)cc4)cc3C(=O)N2C)O1` gave AF4-AF9 inh -2.0, RAD54 inh -7.7, INS-1E GSIS act 2.7, RAD52 inh -13.1 and DENV2 CPE 4.5.
C[C@@H]1CCCCO[C@H](CN(C)Cc2ccc(C(=O)O)cc2)[C@H](C)CN([C@H](C)CO)C(=O)c2cc(NC(=O)C3CCCCC3)ccc2O1 was read as AF4-AF9 inh 1.8, RAD54 inh 3.0, INS-1E GSIS act 2.4, RAD52 inh -4.3 and DENV2 CPE 4.6.
COc1ccc(S(=O)(=O)Nc2ccc3c(c2)C(=O)N([C@@H](C)CO)C[C@H](C)[C@H](CN(C)C(=O)Nc2ccc(C(F)(F)F)cc2)OCCCC[C@H](C)O3)cc1 was read as AF4-AF9 inh 1.5, RAD54 inh -1.5, INS-1E GSIS act -7.5, RAD52 inh -19.6 and DENV2 CPE 108.7*.
Cn1c(=O)c2cc(S(=O)(=O)NC(C(=O)Nc3cccnc3)c3ccccc3)ccc2n(C)c1=O (stereo unspecified) was read as AF4-AF9 inh -9.2, RAD54 inh -3.6, dFosB activator 10.0, INS-1E GSIS act -0.2, RAD52 inh -4.5 and DENV2 CPE -7.9.
`CC(=O)Nc1ccc(NC(=O)CSc2nnnn2-c2ccc3c(c2)OCCO3)cc1` gave AF4-AF9 inh -2.1, dFosB activator 87.2*, INS-1E GSIS act 6.4, RAD52 inh -3.7 and DENV2 CPE -4.1.
For COc1ccc(C2c3[nH]c4ccccc4c3C[C@H]3C(=O)N(c4ccccc4C(=O)N4CCC(C(=O)O)CC4)C(=O)N23)cc1 (stereo partly specified) the results were AF4-AF9 inh -1.6, RAD54 inh -5.4, dFosB activator -5.7, INS-1E GSIS act -14.4, RAD52 inh -10.5 and DENV2 CPE -9.8.
`Oc1cc(Nc2ccncc2)cc2cccnc12` gave AF4-AF9 inh 70.0*, RAD54 inh 11.3, dFosB activator 5.1, RAD52 inh -39.3 and DENV2 CPE -20.8.
Screening CN(C)CCCNC(=O)C[C@H]1CC[C@@H]2[C@@H](COc3ccc(NC(=O)c4cccc(F)c4)cc3C(=O)N2C)O1 returned AF4-AF9 inh 0.7, RAD54 inh 0.2, INS-1E GSIS act 15.1, RAD52 inh -0.3 and DENV2 CPE 41.5*.
Screening COc1ccc(CN(C)C[C@H]2Oc3c(NS(=O)(=O)c4ccc(F)cc4)cccc3C(=O)N([C@H](C)CO)C[C@H]2C)cc1 returned AF4-AF9 inh 0.0, RAD54 inh -6.2, INS-1E GSIS act 0.1, RAD52 inh 3.9 and DENV2 CPE -1.7.
Screening CC(Sc1nc2cc(Cl)ccc2s1)C(=O)Nc1cccc(S(=O)(=O)N2CCOCC2)c1 (stereo unspecified) returned AF4-AF9 inh 2.0, dFosB activator -6.6, INS-1E GSIS act -1.6, RAD52 inh -25.3 and DENV2 CPE 32.9*.
`CN1C(=O)c2cc(NC(=O)C3CCOCC3)ccc2OC[C@H]2O[C@@H](CC(=O)NCC3CC3)CC[C@H]21` gave AF4-AF9 inh -1.4, RAD54 inh 1.2, INS-1E GSIS act 4.7, RAD52 inh -5.0 and DENV2 CPE -6.5.
C[C@H]1CN([C@@H](C)CO)C(=O)CCCn2cc(nn2)CO[C@H]1CN(C)Cc1ccc(O)cc1 was read as AF4-AF9 inh 0.1, RAD54 inh 3.6, INS-1E GSIS act 12.8, RAD52 inh 1.0 and DENV2 CPE 9.1.
O=C(C[C@H]1C[C@H]2c3cc(NC(=O)C4CCOCC4)ccc3O[C@H]2[C@H](CO)O1)NC1CCCCC1 was read as AF4-AF9 inh -0.7, RAD54 inh -2.3, INS-1E GSIS act -4.1, RAD52 inh -3.4 and DENV2 CPE 0.1.
For CCOc1ccc(CCN2C(=S)N([C@@H](CC(C)C)CN3CCCC3CN3C(=S)NC[C@@H]3Cc3ccccc3)C[C@@H]2CC(C)C)cc1 (stereo partly specified) the results were AF4-AF9 inh -2.0, RAD52 inh -74.6 and DENV2 CPE 12.6.
For O=C(c1ccccc1)N1[C@H](CO)[C@H](c2ccccc2)C12CN(CCC(F)(F)F)C2 the results were AF4-AF9 inh 0.1, INS-1E GSIS act -14.9, RAD52 inh -4.8 and DENV2 CPE 20.1*.
Screening COc1ccc(NC(=O)Nc2ccc3c(c2)C(=O)N([C@@H](C)CO)C[C@@H](C)[C@H](CN(C)C(=O)Nc2ccc(F)cc2)O3)cc1 returned AF4-AF9 inh 1.9, RAD54 inh 2.4, INS-1E GSIS act 2.8, RAD52 inh -6.3 and DENV2 CPE 20.6*.
